In PubChem BioAssay (EPA / NIEHS):
Several values for one entry are separate records, joined by “and”; a condition that tells them apart may be missing. Equal entries are not always repeated. Results filed as inconclusive are left out. Where a structure was tested more than once in an assay, its records may differ in their call. Activity calls are given as the source filed them. How the source made its calls, unless noted: active means hit-call score of the fitted dose curve at least 0.9, where 1 is the maximum; inactive means score below 0.9.

Tests used:
[1] = biological target: Estrogen-related receptor gamma (Homo sapiens) (UniProt P62508); assay: ATG_ERRg_TRANS: Attagene TRANS-FACTORIAL HepG2 Assay for human Estrogen-Related Receptor gamma (ERRg) (AID 2282977; active means hit-call score of the fitted dose curve at least 0.9, where 1 is the maximum;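 further: hits increase reporter signal over DMSO so potencies reflect activators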); conditions: HepG2 Attagene TRANS reporter, ERRg transactivation
Chain of Estrogen-related receptor gamma (Homo sapiens) (P62508 whole entry, looked up, the tested form may be a part): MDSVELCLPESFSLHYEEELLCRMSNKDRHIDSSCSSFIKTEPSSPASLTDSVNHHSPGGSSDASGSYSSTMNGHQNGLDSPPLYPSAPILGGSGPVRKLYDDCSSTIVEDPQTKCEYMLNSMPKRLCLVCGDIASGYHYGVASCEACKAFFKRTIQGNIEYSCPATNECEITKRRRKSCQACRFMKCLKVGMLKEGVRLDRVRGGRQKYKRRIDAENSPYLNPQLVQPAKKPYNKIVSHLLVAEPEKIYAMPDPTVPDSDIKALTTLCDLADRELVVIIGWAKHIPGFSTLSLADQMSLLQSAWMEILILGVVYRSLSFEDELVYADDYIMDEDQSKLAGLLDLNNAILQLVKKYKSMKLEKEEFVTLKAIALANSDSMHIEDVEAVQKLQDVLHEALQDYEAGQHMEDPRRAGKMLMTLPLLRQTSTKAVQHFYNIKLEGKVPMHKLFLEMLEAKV
Summary of the method: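 HepG2 cells transiently transfected with multiplexed GAL4-UAS reporter units and chimeric NR-Gal4 constructs were exposed to test chemicals for 24 h. Reporter mRNA was measured by RT-PCR, 6-FAM primer extension, HpaI digestion and capillary electrophoresis; gain-of-signal versus DMSO.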

[2] = biological target: Glucocorticoid receptor (Homo sapiens) (UniProt P04150); assay: ATG_GR_TRANS: Attagene TRANS-FACTORIAL HepG2 Assay for human Glucocorticoid Receptor (GR) (AID 2282978; active means hit-call score of the fitted dose curve at least 0.9, where 1 is the maximum;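 further: activators score as hits since higher reporter transcript over DMSO is fitted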); conditions: HepG2 Attagene TRANS GR reporter, mRNA transcription
Chain of Glucocorticoid receptor (Homo sapiens) (P04150 whole entry, looked up, the tested form may be a part): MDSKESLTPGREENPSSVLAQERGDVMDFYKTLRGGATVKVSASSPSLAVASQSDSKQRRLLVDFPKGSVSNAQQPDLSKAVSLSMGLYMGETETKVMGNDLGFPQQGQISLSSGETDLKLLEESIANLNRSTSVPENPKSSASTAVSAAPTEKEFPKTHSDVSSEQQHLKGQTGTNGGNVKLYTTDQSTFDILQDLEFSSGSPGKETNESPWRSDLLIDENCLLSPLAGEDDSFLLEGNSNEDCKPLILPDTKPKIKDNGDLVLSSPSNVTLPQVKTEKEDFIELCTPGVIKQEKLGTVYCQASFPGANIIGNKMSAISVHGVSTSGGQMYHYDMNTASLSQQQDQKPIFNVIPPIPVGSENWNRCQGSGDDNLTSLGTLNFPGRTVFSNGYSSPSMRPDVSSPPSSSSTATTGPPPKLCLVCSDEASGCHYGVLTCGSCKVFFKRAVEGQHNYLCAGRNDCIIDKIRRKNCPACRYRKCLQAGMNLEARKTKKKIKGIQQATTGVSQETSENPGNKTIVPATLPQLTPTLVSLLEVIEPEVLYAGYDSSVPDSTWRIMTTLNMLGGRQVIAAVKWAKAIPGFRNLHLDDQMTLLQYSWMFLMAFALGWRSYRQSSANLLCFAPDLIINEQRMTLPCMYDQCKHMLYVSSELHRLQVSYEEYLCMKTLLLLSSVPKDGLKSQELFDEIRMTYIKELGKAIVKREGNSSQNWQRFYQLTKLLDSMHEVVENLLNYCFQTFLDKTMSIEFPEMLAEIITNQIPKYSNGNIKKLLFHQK
Summary of the method: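 In this trans-factorial format, exogenous NR-GAL4 chimeric proteins in transfected HepG2 cells regulate GAL4-UAS reporter transcription. After 24 h treatment, reporter mRNA induction relative to DMSO is read by RT-PCR and capillary electrophoresis.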

[3] = biological target: Bile acid receptor (Homo sapiens) (UniProt Q96RI1); assay: ATG_FXR_TRANS: Attagene TRANS-FACTORIAL HepG2 Assay for Farnesoid X Receptor (FXR) (AID 2282979; active means hit-call score of the fitted dose curve at least 0.9, where 1 is the maximum;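 further: hits raise reporter mRNA above DMSO so AC50 marks FXR activation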); conditions: HepG2 Attagene TRANS FXR-GAL4 reporter transcription
Summary of the method: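 Reporter transcripts from transfected HepG2 cells were measured 24 h after dosing, using RT-PCR with capillary electrophoresis of 6-FAM-labelled fragments. The read-out reflects activity of exogenous FXR-Gal4 chimera on GAL4-UAS units, with induction relative to DMSO.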

[4] = biological target: Oxysterols receptor LXR-beta (Homo sapiens) (UniProt P55055); assay: ATG_LXRb_TRANS: Attagene TRANS-FACTORIAL HepG2 Assay for human Liver X Receptor beta (LXRb) (AID 2282981; active means hit-call score of the fitted dose curve at least 0.9, where 1 is the maximum); conditions: HepG2 Attagene TRANS GAL4-LXRb reporter, mRNA
Chain of Oxysterols receptor LXR-beta (Homo sapiens) (P55055 whole entry, looked up, the tested form may be a part): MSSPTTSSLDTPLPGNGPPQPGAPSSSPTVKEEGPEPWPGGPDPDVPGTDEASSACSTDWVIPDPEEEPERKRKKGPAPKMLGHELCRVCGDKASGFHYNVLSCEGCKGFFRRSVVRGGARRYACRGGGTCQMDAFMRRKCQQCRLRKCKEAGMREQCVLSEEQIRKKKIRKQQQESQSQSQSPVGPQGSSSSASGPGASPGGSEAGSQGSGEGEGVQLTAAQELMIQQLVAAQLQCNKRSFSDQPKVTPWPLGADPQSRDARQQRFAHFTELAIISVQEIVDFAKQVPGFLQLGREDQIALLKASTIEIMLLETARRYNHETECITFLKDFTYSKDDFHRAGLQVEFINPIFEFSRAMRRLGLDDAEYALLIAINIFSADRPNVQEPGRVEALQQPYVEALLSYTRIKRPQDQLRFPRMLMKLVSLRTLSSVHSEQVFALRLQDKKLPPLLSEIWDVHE
Summary of the method: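 HepG2 cells transiently transfected with multiple reporter transcription units carrying chimeric NR-Gal4 proteins acting on GAL4-UAS reporters; compound exposure 24 h. Reporter mRNA quantified by RT-PCR, 6-FAM labelling, HpaI digestion and capillary electrophoresis; gain of signal versus DMSO.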

[5] = biological target: Hepatocyte nuclear factor 4-alpha (Homo sapiens) (UniProt P41235); assay: ATG_HNF4a_TRANS: Attagene TRANS-FACTORIAL HepG2 Assay for human Hepatocyte Nuclear Factor 4 alpha (HNF4a) (AID 2282982; active means hit-call score of the fitted dose curve at least 0.9, where 1 is the maximum); conditions: HepG2 HNF4a transactivation reporter, mRNA readout
Chain of Hepatocyte nuclear factor 4-alpha (Homo sapiens) (P41235 whole entry, looked up, the tested form may be a part): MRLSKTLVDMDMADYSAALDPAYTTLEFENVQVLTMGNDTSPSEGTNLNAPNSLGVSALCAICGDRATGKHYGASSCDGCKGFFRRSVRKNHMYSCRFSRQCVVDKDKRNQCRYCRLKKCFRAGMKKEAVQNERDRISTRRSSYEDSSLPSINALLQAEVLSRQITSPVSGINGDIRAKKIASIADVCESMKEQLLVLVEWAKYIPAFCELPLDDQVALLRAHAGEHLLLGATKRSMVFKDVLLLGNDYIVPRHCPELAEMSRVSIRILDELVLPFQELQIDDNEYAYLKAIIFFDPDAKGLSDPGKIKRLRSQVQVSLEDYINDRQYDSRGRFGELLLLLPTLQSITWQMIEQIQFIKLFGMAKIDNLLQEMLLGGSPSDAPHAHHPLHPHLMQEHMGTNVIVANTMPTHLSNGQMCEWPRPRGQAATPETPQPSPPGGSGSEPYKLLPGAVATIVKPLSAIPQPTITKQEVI
Summary of the method: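 HepG2 cells transiently transfected with multiplexed GAL4-UAS reporter units responsive to chimeric NR-GAL4 proteins; compound exposure 24 h. Reporter mRNA quantified by RT-PCR, 6-FAM labelling, HpaI digestion and capillary electrophoresis; gain of signal versus DMSO baseline.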

[6] = ATG_M_32_TRANS: Attagene TRANS-FACTORIAL HepG2 Assay for M32 Transcription Factor (Internal Marker) (AID 2282984; active means hit-call score of the fitted dose curve at least 0.9, where 1 is the maximum;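 further: transcript level of a background control reporter unit measured by RT-PCR and capillary electrophoresis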); conditions: HepG2 Attagene TRANS M32 internal marker reporter
Summary of the method: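 HepG2 cells transiently transfected with multiple GAL4-UAS reporter transcription units, dosed for 24 hours; reporter mRNA quantified by RT-PCR, 6-FAM primer extension, HpaI digestion and capillary electrophoresis. Gain-of-signal fitted versus DMSO baseline; internal background-control marker.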

[7] = biological target: Nuclear receptor subfamily 4 group A member 2 (Homo sapiens) (UniProt P43354); assay: ATG_NURR1_TRANS: Attagene TRANS-FACTORIAL HepG2 Assay for human Nuclear Receptor Related Protein 1 (NURR1) (AID 2282985; active means hit-call score of the fitted dose curve at least 0.9, where 1 is the maximum); conditions: HepG2 Attagene TRANS reporter, mRNA readout
Chain of Nuclear receptor subfamily 4 group A member 2 (Homo sapiens) (P43354 whole entry, looked up, the tested form may be a part): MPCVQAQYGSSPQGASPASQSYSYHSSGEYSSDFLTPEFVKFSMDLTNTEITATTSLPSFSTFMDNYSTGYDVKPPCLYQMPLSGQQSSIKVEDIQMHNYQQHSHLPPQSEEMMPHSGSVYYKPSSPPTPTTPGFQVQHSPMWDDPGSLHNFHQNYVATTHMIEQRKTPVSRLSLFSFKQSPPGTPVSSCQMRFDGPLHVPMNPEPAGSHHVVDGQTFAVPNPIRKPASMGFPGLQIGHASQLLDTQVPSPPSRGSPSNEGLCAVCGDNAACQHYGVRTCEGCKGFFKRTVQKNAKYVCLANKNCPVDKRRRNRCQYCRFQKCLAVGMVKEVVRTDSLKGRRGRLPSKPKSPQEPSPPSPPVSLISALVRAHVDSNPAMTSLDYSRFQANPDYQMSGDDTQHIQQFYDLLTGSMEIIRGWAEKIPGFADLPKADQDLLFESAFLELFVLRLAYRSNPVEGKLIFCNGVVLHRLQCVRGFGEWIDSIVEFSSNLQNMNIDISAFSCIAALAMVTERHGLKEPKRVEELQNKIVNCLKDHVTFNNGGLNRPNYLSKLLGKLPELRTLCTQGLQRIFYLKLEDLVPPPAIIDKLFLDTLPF
Summary of the method: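 HepG2 cells transiently transfected with GAL4-UAS reporter units and chimeric NR-Gal4 constructs; chemical exposure 24 h. Reporter mRNA quantified by RT-PCR, fluorescent labelling and capillary electrophoresis; gain of signal fitted relative to DMSO baseline.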

[8] = biological target: Transcriptional activator Myb (Homo sapiens) (UniProt P10242); assay: ATG_Myb_CIS: Attagene CIS-FACTORIAL HepG2 Assay for human Myeloblastosis (Myb) Proto-Oncogene Transcription Factor (AID 2282986); conditions: HepG2 Attagene CIS-FACTORIAL Myb reporter transcription; actives raise or lower the signal
Chain of Transcriptional activator Myb (Homo sapiens) (P10242 whole entry, looked up): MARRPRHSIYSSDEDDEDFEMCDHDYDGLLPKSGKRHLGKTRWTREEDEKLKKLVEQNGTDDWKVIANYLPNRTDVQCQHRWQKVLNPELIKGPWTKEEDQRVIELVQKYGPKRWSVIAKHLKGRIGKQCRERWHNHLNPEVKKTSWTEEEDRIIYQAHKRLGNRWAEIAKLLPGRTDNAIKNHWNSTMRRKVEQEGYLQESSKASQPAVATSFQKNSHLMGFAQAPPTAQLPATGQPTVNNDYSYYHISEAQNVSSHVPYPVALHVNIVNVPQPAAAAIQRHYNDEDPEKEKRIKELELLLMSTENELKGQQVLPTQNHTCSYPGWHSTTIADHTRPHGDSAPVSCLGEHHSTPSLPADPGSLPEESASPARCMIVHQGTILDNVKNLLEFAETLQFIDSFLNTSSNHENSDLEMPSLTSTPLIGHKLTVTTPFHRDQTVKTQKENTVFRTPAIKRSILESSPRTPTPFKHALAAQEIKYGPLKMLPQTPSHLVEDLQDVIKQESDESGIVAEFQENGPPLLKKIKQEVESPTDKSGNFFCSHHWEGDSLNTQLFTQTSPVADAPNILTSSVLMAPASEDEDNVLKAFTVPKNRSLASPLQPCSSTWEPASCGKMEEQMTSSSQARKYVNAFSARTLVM
Summary of the method: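 Steps: transfect HepG2 with cis-regulated reporter units; dose with chemical for 24 h; isolate RNA, reverse-transcribe, PCR-amplify and FAM-label reporter sequences; digest with HpaI; resolve by capillary electrophoresis. Activity fitted in both directions relative to DMSO.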

[9] = biological target: Nuclear respiratory factor 1 (Homo sapiens) (UniProt Q16656); assay: ATG_NRF1_CIS: Attagene CIS-FACTORIAL HepG2 Assay for human Nuclear Respiratory Factor 1 (NRF1) Orphan Gene (AID 2282987); conditions: HepG2 NRF1 cis-element reporter, Attagene multiplex; actives raise or lower the signal
Summary of the method: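 Fluorescence intensity of labelled reporter cDNA fragments, resolved by capillary electrophoresis, served as readout for NRF1 cis-element activity. Transiently transfected HepG2 cells were dosed for 24 hours; activity in either direction was fitted against DMSO negative control.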

[10] = ATG_NFI_CIS: Attagene CIS-FACTORIAL HepG2 Assay for human Nuclear Factor I (NFI) (AID 2282989); conditions: HepG2 cis-regulatory reporter, NFI response element transcription; actives raise or lower the signal
Summary of the method: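 HepG2 cells transiently transfected with cis-element-driven multiplexed reporter transcription units, dosed for 24 h. Reporter mRNA quantified by RT-PCR, fluorescent labelling, HpaI digestion and capillary electrophoresis; bidirectional fit versus DMSO baseline.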

[11] = biological target: Myc proto-oncogene protein (Homo sapiens) (UniProt P01106); assay: ATG_Myc_CIS: Attagene CIS-FACTORIAL HepG2 Assay for human Myelocytomatosis (Myc) Proto-Oncogene Transcription Factor (AID 2282990); conditions: HepG2, Attagene cis-reporter transcription factor activity; actives raise or lower the signal
Chain of Myc proto-oncogene protein (Homo sapiens) (P01106 whole entry, looked up): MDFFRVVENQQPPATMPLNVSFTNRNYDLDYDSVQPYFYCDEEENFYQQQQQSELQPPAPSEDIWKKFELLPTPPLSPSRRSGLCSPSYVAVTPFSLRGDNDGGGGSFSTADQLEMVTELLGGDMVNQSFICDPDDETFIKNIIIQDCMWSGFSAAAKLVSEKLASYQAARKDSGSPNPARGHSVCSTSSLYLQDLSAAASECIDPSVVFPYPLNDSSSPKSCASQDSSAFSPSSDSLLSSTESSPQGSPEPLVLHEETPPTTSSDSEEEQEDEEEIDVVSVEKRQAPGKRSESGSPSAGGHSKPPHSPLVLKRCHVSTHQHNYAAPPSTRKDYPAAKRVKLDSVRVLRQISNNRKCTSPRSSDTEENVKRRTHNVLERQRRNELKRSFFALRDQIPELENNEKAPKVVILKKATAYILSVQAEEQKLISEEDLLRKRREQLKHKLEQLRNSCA
Summary of the method: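 HepG2 cells transiently transfected with multiple cis-promoter-driven reporter transcription units, so endogenous TF activity is read. After 24 h compound exposure, reporter mRNA was quantified by RT-PCR, 6-FAM labelling, HpaI digestion and capillary electrophoresis; bidirectional fit versus DMSO.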

[12] = ATG_NF_kB_CIS: Attagene CIS-FACTORIAL HepG2 Assay for human Nuclear Factor Kappa B (NF-kB) (AID 2282991); conditions: HepG2 Attagene cis-factorial NF-kB reporter mRNA; actives raise or lower the signal
Summary of the method: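 Endogenous transcription factor activity in HepG2 was captured via cis-regulated reporter constructs; after 24 h dosing, reporter mRNA was reverse-transcribed, amplified, fluorescently labelled and sized by capillary electrophoresis, with activity fitted bidirectionally relative to DMSO.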

[13] = ATG_NRF2_ARE_CIS: Attagene CIS-FACTORIAL HepG2 Assay for human Nuclear Factor Erythroid 2 Related Factor 2 (NFR2) response to Antioxidant Response Elements (ARE) (AID 2282992); conditions: HepG2 Attagene ARE/NRF2 reporter, transcription factor activity; actives raise or lower the signal;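 on AC50: reporter mRNA level measured by RT-PCR and capillary electrophoresis fluorescence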
Summary of the method: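 HepG2 cells transiently transfected with multiplexed cis-element reporter constructs, 24 h after chemical dosing; reporter mRNA quantified by RT-PCR, fluorescent primer extension, HpaI digestion and capillary electrophoresis. Bidirectional fit relative to DMSO.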

[14] = ATG_Oct_MLP_CIS: Attagene CIS-FACTORIAL HepG2 Assay for human Octamer-Binding Transcription Factor (Oct) (AID 2282993); conditions: HepG2 Attagene cis-factorial Oct reporter, mRNA; actives raise or lower the signal
Summary of the method: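 HepG2 cells transiently transfected with cis-promoter-driven multiplexed reporter transcription units, dosed for 24 h. Reporter mRNA quantified by RT-PCR, fluorescent labelling, HpaI digestion and capillary electrophoresis; bidirectional fits versus DMSO baseline.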

[15] = biological target: Cellular tumor antigen p53 (Homo sapiens) (UniProt P04637); assay: ATG_p53_CIS: Attagene CIS-FACTORIAL HepG2 Assay for human p53 Transcription Factor (AID 2282994); conditions: HepG2 p53 cis-element reporter, Attagene mRNA; actives raise or lower the signal
Chain of Cellular tumor antigen p53 (Homo sapiens) (P04637 whole entry, looked up): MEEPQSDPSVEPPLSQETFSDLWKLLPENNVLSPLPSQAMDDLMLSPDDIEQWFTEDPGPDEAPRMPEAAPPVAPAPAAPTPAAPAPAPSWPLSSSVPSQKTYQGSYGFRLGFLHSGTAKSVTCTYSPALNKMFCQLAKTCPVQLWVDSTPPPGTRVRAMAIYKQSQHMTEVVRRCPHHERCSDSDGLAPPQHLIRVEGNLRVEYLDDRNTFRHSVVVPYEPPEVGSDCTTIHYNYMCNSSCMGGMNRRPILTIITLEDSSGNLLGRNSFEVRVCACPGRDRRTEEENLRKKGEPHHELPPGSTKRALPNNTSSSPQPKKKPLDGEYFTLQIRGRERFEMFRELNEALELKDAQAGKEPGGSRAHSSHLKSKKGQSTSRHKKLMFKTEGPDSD
Summary of the method: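 HepG2 cells transiently transfected with cis-regulated multiple reporter transcription units, dosed 24 h. Reporter mRNA measured by RT-PCR, 6-FAM primer extension, HpaI digestion and capillary electrophoresis; bidirectional fit relative to DMSO.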

[16] = BSK_3C_TissueFactor: BioMAP Diversity Plus: 3C Assay for Tissue Factor Biomarker Activity (AID 2282997); conditions: BioMAP 3C HUVEC, tissue factor biomarker readout; actives raise or lower the signal
Summary of the method: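 Dosing of human umbilical vein endothelial cells preceded a 24 h incubation. Tissue Factor was then read by ELISA, with increases and decreases both scored relative to DMSO controls.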

[17] = BSK_3C_uPAR: BioMAP Diversity Plus: 3C Assay for Urokinase-type plasminogen activator receptor (uPAR) Biomarker Activity (AID 2282998); conditions: BioMAP 3C HUVEC, uPAR biomarker ELISA; actives raise or lower the signal
Summary of the method: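 Human umbilical vein endothelial primary cells were exposed to test chemical for 24 h. Cell-surface uPAR was then quantified by ELISA, and responses were fitted bidirectionally against DMSO as negative control and baseline.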

[18] = BSK_3C_VCAM1: BioMAP Diversity Plus: 3C Assay for Vascular cell adhesion molecule 1 (VCAM1) Biomarker Activity (AID 2282999); conditions: BioMAP 3C HUVEC, VCAM1 ELISA, cytokine-stimulated; actives raise or lower the signal
Summary of the method: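 Human umbilical vein endothelial cells were dosed with compound for 24 h, after which cell-surface VCAM-1 was quantified by ELISA. Bidirectional curve fitting used DMSO as negative control and activity baseline.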

[19] = biological target: Oxysterols receptor LXR-alpha (Homo sapiens) (UniProt Q13133); assay: ATG_LXRa_TRANS: Attagene TRANS-FACTORIAL HepG2 Assay for human Liver X Receptor alpha (LXRa) (AID 2282980; active means hit-call score of the fitted dose curve at least 0.9, where 1 is the maximum); conditions: HepG2 Attagene TRANS reporter, LXRa transactivation
Chain of Oxysterols receptor LXR-alpha (Homo sapiens) (Q13133 whole entry, looked up, the tested form may be a part): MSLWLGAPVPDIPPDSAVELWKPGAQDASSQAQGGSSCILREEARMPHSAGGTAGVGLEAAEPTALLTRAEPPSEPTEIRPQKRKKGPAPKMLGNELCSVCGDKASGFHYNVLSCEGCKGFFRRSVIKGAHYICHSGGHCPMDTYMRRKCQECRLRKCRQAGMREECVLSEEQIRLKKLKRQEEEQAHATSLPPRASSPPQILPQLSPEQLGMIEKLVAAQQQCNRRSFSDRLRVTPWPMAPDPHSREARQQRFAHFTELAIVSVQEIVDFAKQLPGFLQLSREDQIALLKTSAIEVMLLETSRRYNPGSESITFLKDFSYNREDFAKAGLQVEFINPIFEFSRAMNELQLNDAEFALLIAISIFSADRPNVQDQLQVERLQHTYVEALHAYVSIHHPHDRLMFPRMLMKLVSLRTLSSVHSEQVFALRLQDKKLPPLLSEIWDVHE
Summary of the method: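 Chemical-induced reporter mRNA measured by RT-PCR with fluorescent labelling and capillary electrophoresis after 24 h dosing of transiently transfected HepG2 cells expressing exogenous NR-Gal4 chimeras; increases scored against DMSO baseline.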

[20] = ATG_M_06_TRANS: Attagene TRANS-FACTORIAL HepG2 Assay for M06 Transcription Factor (Internal Marker) (AID 2282983; active means hit-call score of the fitted dose curve at least 0.9, where 1 is the maximum;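 further: reporter transcript level by RT-PCR then capillary electrophoresis fluorescence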); conditions: HepG2 Attagene TRANS M06 internal marker reporter
Summary of the method: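 Cells: HepG2, transient multi-reporter transfection. Exposure: 24 h. Detection: RT-PCR, 6-FAM labelling, HpaI digestion (2 h, 37 °C), capillary electrophoresis. Baseline: DMSO.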

Measured: AC50

O=S1(=O)CC(Cl)(Cl)C(Cl)(Cl)C1
active: [13] 0.485 µM | [15] 2.67 µM | [16] 0.556 µM | [17] 0.695 µM | [18] 0.618 µM
not listed: [19] | [20]
inactive: all other assays above

Nc1ccc(O)c(N)c1
active: [13] 43.9 µM
not listed: [2] | [3] | [5] | [12] | [16] | [17] | [18] | [20]
inactive: all other assays above

O=C1OC2(c3ccc(O)cc3Oc3cc(O)ccc32)c2ccccc21
not listed: [1] | [4] | [6] | [7] | [12] | [15] | [19]
inactive: all other assays above

O=C(c1ccc(OCCN2CCCCC2)cc1)c1c(-c2ccc(O)cc2)sc2cc(O)ccc12
inactive: [2] | [19] | [4] | [5] | [6] | [7] | [8] | [9] | [10] | [11] | [12] | [13] | [14] | [15]
active: [8] 18.5 µM | [9] 19.6 µM and 17.7 µM | [10] 8.99 µM and 16.7 µM | [13] 6.44 µM [middle of 4 runs] | [14] 8.87 µM [middle of 4 runs] | [15] 9.07 µM and 14.9 µM and 15.1 µM | [17] 22.3 µM | [18] 35.4 µM

CN(C)CCC=C1c2ccccc2CCc2ccccc21
inactive: [2] | [3] | [19] | [6] | [8] | [9] | [10] | [11]
active: [12] 13.4 µM | [13] 33.4 µM | [14] 24.6 µM | [15] 23.1 µM

CCC(C)(C)C1CCC(=O)CC1
inactive: [1] | [4] | [20] | [8] | [9] | [10] | [11] | [12] | [13] | [14] | [15]

CCC(C)(CCCC(C)C)OC(C)=O (configuration not stated)
not listed: [1] | [4] | [7] | [12] | [16] | [17] | [18] | [20]
inactive: all other assays above

CC(=O)CC(=O)N(C)C
not listed: [1] | [5] | [12] | [16] | [17] | [18] | [19] | [20]
inactive: all other assays above

C=C1CC[C@H]2O[C@]2(C)CC[C@@H]2[C@@H]1CC2(C)C
not listed: [1] | [5] | [16] | [17] | [18]
inactive: all other assays above
